Hits are enriched below; roughly 3.7% of the tested compounds scored in any of these assays.
TMEM16A inh: TMEM16A chloride channel inhibitors, primary screen, cell-based, HTS; Anoctamin-1 (Mus musculus), Q8BHY3; HEK293 TMEM16A/YFP iodide influx fluorescence, ionomycin; normalized B-score (activity score, 25-100; higher = stronger inhibition) at 10 µM; 1.2% of 310,000 active; AID 588511, 2011;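 active means ratio plate-corrected score three or more library SD toward inhibition, starting fluorescence score within five deviations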;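 further: score derived from kinetic fluorescence span divided by baseline fluorescence per well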
ANO1 activ: TMEM16A chloride channel activators or potentiators, primary screen, cell-based, HTS; HEK293 TMEM16A/YFP-H148Q/I152L, iodide quench fluorescence; active compounds read low; B-score at 10 µM; 0.3% of 340,000 active; AID 623877, 2012;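 active means fluorescence-ratio B-score plate-corrected deviation score at least 3 library SD below zero, with starting fluorescence score within 5 deviations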;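 further: channel opened by trigger with iodide after compound preincubation; score built on the fluorescence ratio of max minus min over baseline; more negative score means more quench and so TMEM16A activation or potentiation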
GPR7 antagonist: GPR7 receptor antagonists, primary screen, cell-based, fluorescence, single concentration; Neuropeptides B/W receptor type 1 (Homo sapiens), P48145; GPR7-expressing cells, fluorescence antagonist assay; inhibition, % at 4.4 µM; 1.1% of 290,000 active; AID 1861, 2009; in the data active means inhibition above about 16%, passing the limit was not always enough;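 further: cells stimulated with the agonist NPW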
Target sequence (P48145 whole entry, looked up): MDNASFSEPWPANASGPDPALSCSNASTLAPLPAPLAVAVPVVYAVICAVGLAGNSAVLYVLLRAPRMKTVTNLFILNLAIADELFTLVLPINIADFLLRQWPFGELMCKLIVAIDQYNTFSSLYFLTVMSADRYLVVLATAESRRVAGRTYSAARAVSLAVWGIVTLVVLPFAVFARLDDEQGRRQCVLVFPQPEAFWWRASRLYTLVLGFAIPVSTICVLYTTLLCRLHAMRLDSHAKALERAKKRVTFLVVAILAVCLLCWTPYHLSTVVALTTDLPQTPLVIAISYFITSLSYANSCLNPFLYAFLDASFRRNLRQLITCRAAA
Kir21 inh: inhibitors of mouse Kir2.1 inward-rectifier potassium channel; Inward rectifier potassium channel 2 (Mus musculus), P35561; 0.85% of 310,000 active; HEK293-Kir2.1, FluxOR thallium flux fluorescence; active compounds read low; B-score at 10 µM;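 active means fluorescence ratio B-score at or below minus 3 SD of library scores, with starting-brightness B-score within 2 SD, cut at about -4.2 in these data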;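 further: channel flux triggered by added potassium and thallium sulfate stimulus; B-score of peak minus minimum fluorescence over baseline after thallium stimulus; more negative B-score means stronger Kir2.1 block with less thallium influx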
CHT PAM: CHT positive allosteric modulators, primary screen, cell-based, membrane potential dye, choline EC20 | CHT-expressing cells; active compounds read high; LV-AA mutant CHT in HEK293 cells | High affinity choline transporter 1 (Homo sapiens), Q9GZV3 | 0.49% of 310,000 active | B-score at 10 µM;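 active means initial fluorescence not abnormally high and integrated response B-score, plate-corrected, over 3 SD above library mean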
CHT inh: inhibitors of human choline transporter CHT. High affinity choline transporter 1 (Homo sapiens), Q9GZV3. CHT-expressing cells, membrane potential dye, choline response; active compounds read low. B-score at 10 µM. 0.86% of 310,000 active;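 active means B-score over 3 SD under the library average, and starting fluorescence ratio not unusually high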;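 further: choline stimulus applied at its EC90 after an EC20 pre-addition; B-score computed on integrated fluorescence ratio after choline addition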
TMEM16A reconf: TMEM16A chloride channel inhibitors, confirmation, cell-based, re-confirmation; shares compounds with TMEM16A inh; HEK293 TMEM16A/YFP-H148Q, iodide quench fluorescence; ionomycin added to raise cell calcium; inhibition, % at 10 µM; 39% of 2,300 active; AID 652189, 2013;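 active means mean duplicate percent inhibition, scaled so buffer wells are 0 and the reference blocker 100, over three buffer SD above buffer mean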
TMEM16A Ca cntr: calcium mobilization in TMEM16A/YFP HEK293 cells, confirmation, counter-screen for TMEM16A inhibitor project | shares compounds with TMEM16A inh | Fluo4 calcium mobilization | calcium response (% of ionomycin), % at 10 µM | 2% of 2,300 active | AID 652231, 2013;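 active means duplicate-averaged calcium signal over 20% of the ionomycin maximum, relative to buffer baseline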;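 further: each well's signal is peak minus trough fluorescence divided by its pre-addition baseline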
Parental YFP cnt: iodide YFP quench changes in parental YFP-HEK293, counter-screen for TMEM16A inhibitor project, cell-based; shares compounds with TMEM16A inh; 2,300 tested, under 10 active; ionomycin; YFP ratio F(max-min)/F0 at 10 µM;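 active means yellow fluorescent protein signal ratio exceeding the buffer control mean by over 5 SD of those controls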;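 further: ratio is mean of duplicate wells from kinetic YFP trace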
ClC-1 inh: ClC-1 chloride channel inhibition, selectivity assay for TMEM16A inhibitor project, cell-based, voltage-dependent ClC-1. AID 652236, 2013. ratio percent, % at 10 µM. 2,300 tested, under 10 active. shares compounds with TMEM16A inh. CHO ClC-1-YFP, iodide influx fluorescence quench; iodide control reads 0, buffer control 100;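 active means duplicate-mean ratio percent above the mean of iodide-only control wells, which defines zero, plus 5 of their SD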;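 further: higher percent means stronger block of ClC-1 iodide influx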
Hits are given with their value; . = inactive; / = no result shown.

SMILES | TMEM16A inh | ANO1 activ | GPR7 antagonist | Kir21 inh | CHT PAM | CHT inh | TMEM16A reconf | TMEM16A Ca cntr | Parental YFP cnt | ClC-1 inh
COc1ccccc1NC(=O)NC1(C(=O)N2CCC(C)CC2)CCCCC1 | . | . | . | . | . | . | / | / | / | /
O=C(C[n+]1ccc(C(=O)NCc2ccccc2)cc1)c1ccc(Cl)cc1 | . | . | . | . | . | . | / | / | / | /
O=C1CN(C(=O)COc2ccc(Br)cc2)c2ccccc2N1 | . | . | . | . | . | . | / | / | / | /
C/C(=N\NC(=O)CSc1nc(C)[nH]c1[N+](=O)[O-])c1ccc(F)cc1 | 100 | . | . | . | . | . | . | . | . | .
C=CCNCc1cccn1-c1sc2c(c1C#N)CCCC2 | 25 | . | . | . | . | . | . | . | . | .
COc1ccc(OC)c2sc(N(CCN(C)C)C(=O)c3cc(Cl)sc3Cl)nc12 | . | . | . | . | . | . | / | / | / | /
CCOc1cc(/C=N/NC(=O)c2ccc(CN3CCOCC3)cc2)ccc1OCc1ccccc1 | 25 | . | . | . | . | . | 21.0% | . | . | .
O=C(c1cc2ccccc2oc1=O)N1CCN(CCc2ccccc2)CC1 | 25 | . | . | . | . | . | . | . | . | .
CC(N=C1NS(=O)(=O)c2ccccc21)C(=O)N1CCc2ccccc2C1 (stereo unspecified) | . | . | . | . | . | . | / | / | / | /
CC1CCN(C(=O)c2[nH]cnc2C(=O)N[C@@H](CCCCNC(=O)OC(C)(C)C)C(=O)OC(C)(C)C)CC1 | 100 | . | / | . | . | . | . | . | . | .
O=c1[nH]c2ccccc2cc1CN(Cc1ccco1)S(=O)(=O)c1ccccc1 | . | . | . | . | . | . | / | / | / | /
CCOC(=O)C1=C(C)NC2=C(C(=O)C(C(=O)OC)C(C)C2)C1c1ccc(OC)c(O)c1 (stereo unspecified) | 25 | . | . | . | . | . | . | . | . | .
Cc1c(C(=O)OCCOc2ccccc2)[nH]c2c1C(=O)CCC2 | 100 | . | . | . | . | . | 25.0% | . | . | .
O=C(CSc1nnc(SCc2ccccc2)s1)N/N=C/c1ccc(C(=O)O)cc1 | . | . | . | . | . | . | / | / | / | /
CCN(/C=N/c1sc2c(c1C#N)CCCCC2)CC | 100 | . | . | . | . | . | . | . | . | .
Cc1ccc(Cl)cc1N1CCN(Cc2nnnn2Cc2ccco2)CC1 | . | . | . | . | . | . | / | / | / | /
Cc1nc(-c2ccc(S(=O)(=O)Nc3ccc(Br)cc3Cl)s2)cs1 | 100 | . | . | . | . | . | 34.5% | . | . | .
COc1ccc(C(=O)OCCc2ccc(O)cc2)cc1 | 25 | . | . | . | . | . | . | . | . | .
COc1ccc(C(=O)Oc2cc3c4c(c2)C(C)=CC(C)(C)N4C(=O)C3=O)cc1OC | . | . | . | . | . | . | / | / | / | /
O=C(CSc1n[nH]c(-c2ccccc2O)n1)NC1CCCCC1 | 100 | . | . | . | . | . | . | . | . | .
Cc1cccc(NS(=O)(=O)c2ccc(C)c(C(=O)NCc3ccncc3)c2)c1 | . | . | / | . | . | . | / | / | / | /
CN1C(=O)C2(OCC(COc3ccc(Cl)cc3)O2)c2ccccc21 (stereo unspecified) | 100 | . | . | . | . | . | 18.0% | . | . | .
Cc1cccc2c(SCC(N)=O)nc(-c3ccccc3)nc12 | 100 | . | . | . | . | . | . | . | . | .
Cc1c(Cl)ccc2c(C(=O)NCCN3CCCCC3)cc(-c3ccccn3)nc12 | . | . | . | . | . | . | / | / | / | /
CCc1nn(C(C)C(=O)NCCc2ccc(OC)c(OC)c2)c(=O)c2cc3occc3n12 (stereo unspecified) | . | . | . | . | . | . | / | / | / | /
SMILES | TMEM16A inh | ANO1 activ | GPR7 antagonist | Kir21 inh | CHT PAM | CHT inh | TMEM16A reconf | TMEM16A Ca cntr | Parental YFP cnt | ClC-1 inh
CCOC(=O)C1CCN(c2c(NCCN3CCCCC3C)c(=O)c2=O)CC1 (stereo unspecified) | 100 | . | . | . | . | . | . | . | . | .
Cc1cc(NC(=O)CSc2ncc(C(=O)O)n2-c2ccc(F)cc2)no1 | / | . | / | / | / | / | / | / | / | /
Cc1ccc(NC(=O)N2CCCCCC2)cc1C | . | . | . | . | . | . | / | / | / | /
COc1ccc(C(=O)/C=C/c2cn(CC(O)CN3CCN(C)CC3)c3ccccc23)cc1OC (stereo unspecified) | . | . | . | . | . | . | . | . | . | .
O=[N+]([O-])c1cc(Cl)c(Cl)c(Cl)c1Cl | / | . | / | / | / | / | / | / | / | /
CCOc1ccccc1CN1CCC(n2nccc2NC(=O)C2CCCC2)CC1 | . | . | . | . | . | . | / | / | / | /
CCCCn1c(SCc2nc3ccccc3s2)nc2cc(S(N)(=O)=O)ccc21 | 25 | . | . | . | . | . | . | . | . | .
O=C(Nc1nc(-c2ccc(Cl)s2)cs1)c1cccs1 | 25 | . | . | . | . | . | . | . | . | .
CC1CC(C)CN(C(=O)COC(=O)c2ccc3c(c2)OCCO3)C1 (stereo unspecified) | / | . | / | / | / | / | / | / | / | /
CSc1cccc(NC(=S)N(CCC(C)C)C(C)c2ccncc2)c1 (stereo unspecified) | . | . | . | . | . | . | / | / | / | /
Cc1ccc(Cl)cc1N1CCN(C(=O)CCS(=O)(=O)c2ccc3c(c2)NC(=O)CO3)CC1 | . | . | . | . | . | . | / | / | / | /
O=C1c2ccccc2C(=O)N1Cc1nn2c(-c3ccc(Cl)cc3)nnc2s1 | 25 | . | / | . | . | . | . | . | . | .
CC(=O)Nc1ccc(S(=O)(=O)N2CCN(CC3CC4C=CC3C4)CC2)cc1 (stereo unspecified) | . | . | . | . | . | . | / | / | / | /
Cc1ccc(C)c(NC(=O)CSc2sc3c(O)cc(=O)[nH]c3c2C#N)c1 | . | . | . | . | . | . | . | . | . | .
Nc1nc2n(n1)C(=O)CC(c1ccccc1)N2 (stereo unspecified) | . | . | . | . | . | . | / | / | / | /

Screens: PubChem BioAssay, several laboratories
